Assay results as given in the supplement of paper PMC11732987, “Enantioselective OTUD7B fragment discovery through chemoproteomics screening and high-throughput optimisation” (Communications Chemistry, 2025).

target: ATXN3 (UniProt P54252); test: log2 ratio of Biotin-Ahx-Ub-VS probe labelling (fragment/DMSO); higher = less target engagement (more negative = stronger competition), active = hit call of the paper (q ≤ 0.05, log2 ratio ≤ -1); conditions: compound concentration: 200 uM; treatment time: 3 h
Procedure, shortened: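 Labelled DUBs were enriched with NeutrAvidin, digested with LysC and trypsin, and run by diaPASEF LC-MS/MS. The labelling used Biotin-Ahx-Ub-VS at 0.5 µM final for 1 h on HEK293T lysate (495 µg per sample) previously treated in triplicate with fragment at 200 µM or vehicle for 3 h. Values are average log2 fragment/vehicle ratios by unpaired t-test on global-median-normalised Spectronaut quantities of proteins with ≥2 unique peptides.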

ATXN3, sequence (P54252 whole entry, the tested form may be a part): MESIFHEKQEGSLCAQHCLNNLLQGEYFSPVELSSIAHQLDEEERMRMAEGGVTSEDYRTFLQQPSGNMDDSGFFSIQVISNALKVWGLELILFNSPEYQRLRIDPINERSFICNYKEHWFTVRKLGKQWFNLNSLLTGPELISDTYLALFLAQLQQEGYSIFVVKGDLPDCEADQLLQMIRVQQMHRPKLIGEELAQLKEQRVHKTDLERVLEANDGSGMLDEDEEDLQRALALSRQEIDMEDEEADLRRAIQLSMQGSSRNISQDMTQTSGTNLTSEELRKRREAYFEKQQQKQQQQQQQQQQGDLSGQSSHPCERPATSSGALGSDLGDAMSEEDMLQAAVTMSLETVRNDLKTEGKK

log2 ratio of Biotin-Ahx-Ub-VS probe labelling, inactive:
CC(NC(=O)CCl)c1cnn(C2CC2)c1 (stereo not given) -0.145
Cc1nc(-c2cccc(NC(=O)CCl)c2)cs1 -0.742
Cn1cc(CN(Cc2ccc(Cl)cc2)C(=O)CCl)cn1 -0.833
O=C(CCl)NCc1cccc(F)c1 -0.297
CC(=O)C1CCCCN1C(=O)CCl (stereo not given) 0.025
CC(NC(=O)CCl)c1cc2n(n1)CCCC2.Cl (stereo not given) 0.242
CCN(C(=O)CCl)C1CCCCC1 -0.0119
O=C(CCl)Nc1ccccc1C(F)(F)F -0.449
Cc1ccc(-c2nnc(C)[nH]2)c(NC(=O)CCl)c1 -0.0255
O=C(CCl)NC1CCC(C(F)(F)F)CC1 (stereo not given) -0.373
Cc1ccc(C)c(NC(=O)CCl)c1 -0.548
CC(O)CC1CCN(C(=O)CCl)CC1 (stereo not given) -0.291
Cc1c(NC(=O)CCl)c(=O)n(-c2ccccc2)n1C -0.0623
Cc1ncc2c(n1)CCN(C(=O)CCl)C2 -0.614
Cc1conc1C1CN(C(=O)CCl)C1 -0.85
Cc1ccc(CC(NC(=O)CCl)c2ccccn2)cc1.Cl (stereo not given) 0.249
O=C(CCl)N1CCC(c2nc3ccccc3o2)CC1 -0.627
Cc1cc(C2CCCN2C(=O)CCl)nn1C.Cl (stereo not given) -0.374
O=C(CCl)Nc1cc2c(cc1Cl)OCCO2 0.00781
O=C(CCl)N1CCC(C(O)c2ccc(F)cc2)CC1 (stereo not given) -0.475
Cc1nc(CN2CCCN(C(=O)CCl)CC2)no1.Cl 0.224
Cc1cccn2cc(CCNC(=O)CCl)nc12.Cl -0.114
O=C(CCl)N1CCOC(CCc2ccccc2)C1 (stereo not given) -0.798
O=C(CCl)N1CCOCCC1c1ccccc1 (stereo not given) 0.117
O=C(CCl)N[C@H]1CC[C@@H](CO)CC1 -0.868
O=C(CCl)N1CCOC2(CCC2)CC1 -0.29
CC(NC(=O)CCl)c1ccc2[nH]ncc2c1 (stereo not given) -0.431
CN(C)C(=O)c1ccc(CNC(=O)CCl)cc1 -0.0706
Cc1cnc2[nH]cc(CCNC(=O)CCl)c2c1 -0.0726
Cl.Cn1nccc1C(NC(=O)CCl)c1ccccc1 (stereo not given) -0.49
Cc1cccc(NC(=O)CCl)c1C -0.243
Cc1nnc(C(NC(=O)CCl)c2ccccc2)n1C (stereo not given) 0.355
O=C(CCl)NC1CCC2(CC1)OCCO2 -0.347
Cc1cccc2nc(CCNC(=O)CCl)cn12.Cl -0.436
N#Cc1ccc(Cl)cc1NC(=O)CCl -0.113
